Measurements from PubChem BioAssay AID1159580 (chemical genetic matrix, 2015).
Among all 5,500 compounds or so, about 2,000 (36%) were called active. About 18% were inconclusive and are not listed. No stated cut-off is given here; in the data, active means normalized growth mostly below about 0.91 (no sharp cut-off); inconclusive means no clear call, values can overlap the other calls; inactive means mostly above about 0.92. The list shows a part of the results.

Test: chemical genetic growth profiling, strain panel (AID 1159580);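 further: tested at 20 µM; growth read once vehicle control cultures reached saturation at 30 °C; 1 = growth at the plate median or of vehicle wells; lower values mean less growth of the strain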
Settings: S. cerevisiae deletion strains, growth OD

Measured: normalized growth

Nc1ccc(N=Nc2ccc(S(N)(=O)=O)cc2)c2ccccc12
inactive: locus YAL013W, strain DEP1, active compounds read low 0.999 | locus YBR229C, strain ROT2, active compounds read low 1 | locus YCL061C, strain MRC1, active compounds read low 0.998 | locus YDL101C, strain DUN1, active compounds read low 0.98 | locus YDR150W, strain NUM1, active compounds read low 0.906 | locus YEL061C, strain CIN8, active compounds read low 0.989 | locus YGR078C, strain PAC10, active compounds read low 1 | locus YGR229C, strain SMI1, active compounds read low 1 | locus YHR030C, strain SLT2, active compounds read low 1.04 | locus YHR087W, strain rtc3, active compounds read low 0.995 | locus YJL187C, strain SWE1, active compounds read low 1.01 | locus YJR043C, strain POL32, active compounds read low 1 | locus YJR075W, strain HOC1, active compounds read low 1.02 | locus YLR039C, strain RIC1, active compounds read low 0.983 | locus YLR058C, strain SHM2 (second series), active compounds read low 1.01 | locus YLR085C, strain ARP6, active compounds read low 1.03 | locus YLR262C, strain YPT6, active compounds read low 1 | locus YML094W, strain GIM5, active compounds read low 0.986 | locus YMR219W, strain ESC1, active compounds read low 0.994 | locus YMR263W, strain SAP30, active compounds read low 0.916 | locus YNL153C, strain GIM3, active compounds read low 1 | locus YNL298W, strain CLA4 (second series), active compounds read low 0.982 | locus YNL322C, strain KRE1, active compounds read low 0.997 | locus YNR030W, strain Alg12, active compounds read low 1.01 | locus YPL055C, strain LGE1, active compounds read low 0.893 | locus YPL241C, strain CIN2, active compounds read low 1 | locus YPR135W, strain CTF4, active compounds read low 1.06
